# Reference: PubChem BioAssay (Tox21)
# Several values for one entry are separate records, joined by “and”; a condition that tells them apart may be missing. Equal entries are not always repeated. Records with an inconclusive call do not appear. Activity calls are given as the source filed them. The call rests on the fitted dose curve; in most records, active means well fitted cell-killing curve with a large enough effect in the repeat runs; inconclusive means weak or mixed curves, or effect the other way; inactive means no such curve, though single readings can be large or run the other way.
# Assay: qHTS assay to identify small molecule antagonists of the peroxisome proliferator-activated receptor gamma (PPARg) signaling pathway - cell viability counter screen (AID 743194); further: nearly all actives have a fitted effect of over 55% in size
# Conditions: PPARg-bla HEK293H viability, CellTiter-Glo luminescence, 17 h; Potency: co-treated with 50 nM rosiglitazone unless noted; series mostly up to 62.6 µM; activity change, negative = cytotoxicity: at the top concentration
# Source text: U.S. Tox21 Program National Center for Advancing Translational Sciences [NCATS] NIH Chemical Genomics Center [NCGC] U.S. Environmental Protection Agency [EPA] National Institutes of Environmental Health Sciences [NIEHS] National Toxicology Program [NTP] U.S. Food and Drug Administration [FDA] Tox21 Assay Overview: The peroxisome proliferator-activated receptors (PPARs) are lipid-activated transcription factors of the nuclear receptor superfamily with three distinct subtypes namely PPAR alpha, PPAR delta (also called PPAR beta) and PPAR gamma (PPARg). All these subtypes heterodimerize with Retinoid X receptor (RXR) and these heterodimers regulate transcription of various genes. PPAR-gamma receptor (glitazone receptor) is involved in the regulation of glucose and lipid metabolism. To identify the compounds that activate PPAR-gamma signaling, GeneBLAzer PPAR gamma UAS-bla HEK293H cell line (Invitrogen, Carlsbad, CA, USA) containing a beta-lactamase reporter gene under the control of an Upstream Activator Sequence (UAS) was used to screen the Tox21 compound library. The cytotoxicity of the Tox21 compound library against the PPARg-bla cell line was tested in parallel by measuring the cell viability using CellTiter-Glo assay in the same wells.
# Tox21 Assay Protocol Summary: PPARg-bla cells were dispensed at 3000 cells/5uL/well in 1536-well black wall/clear bottom plates using a Multidrop Combi (Thermo Fisher Scientific, Waltham, MA) dispenser. After the assay plates were incubated at 37 C and 5% CO2 for 5 h, 23 nL of compounds dissolved in DMSO, positive controls or DMSO only was transferred to the assay plate by a Pintool station (Kalypsys, San Diego, CA), followed by addition of 1ul Rosiglitazone (50 nM, final concentration in the wells). The assay plates were incubated at 37 C for 17 h, and then 1 uL of LiveBLAzerTM B/G FRET substrate was added using a Bioraptr Flying Reagent Dispenser (FRD) workstation (Beckman Coulter, Indianapolis, IN, USA). The assay plates were incubated at room temperature for 1 h and fluorescence intensity was measured by an Envision plate reader (PerkinElmer, Shelton, CT). For cell viability readout that measures cytotoxicity, 4 ul/well of CellTiter-Glo reagent was added into the assay plates using a Flying Reagent Dispenser. After 30 min incubation at room temperature, the luminescence intensity in the plates was measured using a ViewLux plate reader (PerkinElmer).
# On the % scale 0 is the no-effect control and ±100 the full control effect; potency means the concentration at half of the fitted maximal effect.
SMILES,Potency,"activity change, negative = cytotoxicity"
O=[N+]([O-])c1cc(C(F)(F)F)c(Cl)c([N+](=O)[O-])c1Nc1ncc(C(F)(F)F)cc1Cl,1.1 µM (active),–
CN1C(=O)[C@@H](NC(=O)c2cc3ccccc3[nH]2)N=C(c2ccccc2)c2ccccc21,–,-24.6% (inactive)
O=C(Cl)c1ccccc1F,–,-9.62% (inactive)
CCN(CC)Cc1nccn1-c1ccc([N+](=O)[O-])cc1C(=O)c1ccccc1Cl,–,-5.52% (inactive)
CCC(C)c1cccc(C(C)CC)c1O (stereo not given),–,2.22% (inactive)
[O]=[Cr](=[O])([OH])[O][Cr](=[O])(=[O])[OH],3.93 µM (active) and 7.74 µM (active),–
CCCCC/C=C\C/C=C\C/C=C\C/C=C\CCCC(=O)NCC(=O)O,–,-0.805% (inactive)
CC(C)NCC(O)c1ccccc1Cl (stereo not given),–,-0.0648% (inactive)
CC(O)C(=O)[O][Hg][c]1ccccc1 (stereo not given),0.436 µM (active),–
COP(=S)(OC)Oc1ccc([N+](=O)[O-])c(C)c1,–,-7.11% (inactive)
O=S1OCC2C(CO1)C1(Cl)C(Cl)=C(Cl)C2(Cl)C1(Cl)Cl (stereo not given),55 µM (active) and 24.5 µM (active),–
Clc1ccc(C(c2ccc(Cl)cc2)C(Cl)Cl)cc1,24.9 µM (active) and 38.9 µM (active),–
CCCN,–,"1.1% [at 81.1 µM, co-treated with 50 nM rosiglitazone] (inactive)"
Nc1ccc(Cl)cc1C(=O)c1ccccc1F,–,-4.92% (inactive)
N#Cc1c[nH]cc1-c1cccc2c1OC(F)(F)O2,–,1.06% (inactive)
Cc1ccn2nc(S(=O)(=O)Nc3c(F)cccc3F)nc2n1,–,0.206% (inactive)
CCNc1nc(NC(C)C(C)C)nc(SC)n1 (stereo not given),–,1.89% (inactive)
ClC1(Cl)C2(Cl)C3(Cl)C4(Cl)C(Cl)(Cl)C5(Cl)C3(Cl)C1(Cl)C5(Cl)C24Cl (stereo not given),–,0.701% (inactive)
O=[N+]([O-])c1ccc(Cl)c(Cl)c1Cl,–,-21.9% (inactive)
CCN(CC)CCc1c[nH]c2ccccc12,–,0.639% [at 81.1 µM] (inactive)

SMILES,Potency,"activity change, negative = cytotoxicity"
Oc1cccc(Cl)c1Cl,–,"20.9% [at 81.1 µM, co-treated with 50 nM rosiglitazone] (inactive)"
c1ccc2c(c1)cc1ccc3cccc4ccc2c1c34,–,"13.4% [at 81.1 µM, co-treated with 50 nM rosiglitazone] (inactive)"
CN1[C@@H]2CC[C@H]1CC(O)C2 (stereo not given in full),–,"5.16% [at 81.1 µM, co-treated with 50 nM rosiglitazone] (inactive)"
c1ccc(Nc2ccc(Nc3ccccc3)cc2)cc1,–,10.5% (inactive)
Cc1cc2c3c(c1)C(c1ccccc1)=N[C@@H](NC(=O)c1ccncc1)C(=O)N3CC2,–,1.31% (inactive)
Brc1ccc(Oc2ccc(Br)cc2Br)c(Br)c1,–,-26.8% (inactive)
[C-]1=CC=CC1.[Cl][Zr+2][Cl].c1cc[cH-]c1,–,"2.55% [at 81.1 µM, co-treated with 50 nM rosiglitazone] (inactive)"
COc1ccc2[nH]cc(CCN(C(C)C)C(C)C)c2c1,–,-0.285% [at 81.1 µM] (inactive)
O=C1C2(Cl)C3(Cl)C4(Cl)C(Cl)(Cl)C5(Cl)C3(Cl)C1(Cl)C5(Cl)C24Cl (stereo not given),38.3 µM (active),–
CC(Cl)CCl (stereo not given),–,-0.888% (inactive)
CCC[CH2][Sn]([CH2]CCC)([O]C(C)=O)[O]C(C)=O,2.78 µM (active),–
CCCCCCCc1ccc(O)cc1,–,-18.5% (inactive)
CCC(C)Br (stereo not given),–,"14.7% [at 81.1 µM, co-treated with 50 nM rosiglitazone] (inactive)"
[Cl-].[Cl-].[Sn+2],–,2.01% (inactive)
CCN(CC)CCN1C(=O)CN=C(c2ccccc2F)c2cc(Cl)ccc21,–,-0.0382% [at 62.6 µM] (inactive)
S=C=Nc1ccccc1,–,"-1.98% [at 81.1 µM, co-treated with 50 nM rosiglitazone] (inactive)"
CC(C)N(C(=O)SC/C(Cl)=C/Cl)C(C)C,–,"3.72% [at 81.1 µM, co-treated with 50 nM rosiglitazone] (inactive)"
CCOC(=O)Cc1ccccc1,–,3.29% [at 62.6 µM] (inactive)
Nc1ccccc1-c1ccccc1,–,13.2% (inactive)
CCCCN(CCCC)C(=S)[S-].CCCCN(CCCC)C(=S)[S-].[Ni+2],–,-1.07% (inactive)
